Screening data as filed in PubChem BioAssay.
Compounds with a hit are over-represented: about 1.6% of the library has one in this group of screens.
NALP1 yeast inh: NALP1 inflammasome inhibitors in reconstituted yeast, colorimetric, S. cerevisiae, triplicate retest; S. cerevisiae NALP1/ASC/caspase-1 growth, X-gal OD620, 72 h; inhibition, % at 10 µM; hit rate 0.61% among 280,000; AID 2071, 2009; in the data active means inhibition mostly above about 24%, no sharp cut-off; inactive means mostly below about 32%
NLRP3 yeast inh: NALP3 inflammasome inhibitors in reconstituted yeast, primary screen, luminescence, uHTS. Yeast reconstituted NLRP3/ASC/caspase-1, beta-gal luminescence, 24 h. inhibition, % at 10 µM. hit rate 0.39% among 330,000. AID 2825, 2010;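 active means inhibition of 50% or more; inactive means inhibition below 50%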;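 further: plate controls were induced DMSO wells for no effect and uninduced yeast grown without galactose for full effect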
Rce1 inh: yeast Rce1p protease inhibitors, primary screen, biochemical, fluorescence, cell-free homogeneous. yeast membranes, quenched prenylated peptide cleavage fluorescence. calls only. hit rate 0.27% among 290,000;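 active means fall in fluorescence gain of 50% or more versus controls, with final raw signal at or below 3038400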;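 further: plate controls were neutral control wells for no effect and wells lacking membranes for full effect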
Target sequence (Q03530 whole entry, looked up): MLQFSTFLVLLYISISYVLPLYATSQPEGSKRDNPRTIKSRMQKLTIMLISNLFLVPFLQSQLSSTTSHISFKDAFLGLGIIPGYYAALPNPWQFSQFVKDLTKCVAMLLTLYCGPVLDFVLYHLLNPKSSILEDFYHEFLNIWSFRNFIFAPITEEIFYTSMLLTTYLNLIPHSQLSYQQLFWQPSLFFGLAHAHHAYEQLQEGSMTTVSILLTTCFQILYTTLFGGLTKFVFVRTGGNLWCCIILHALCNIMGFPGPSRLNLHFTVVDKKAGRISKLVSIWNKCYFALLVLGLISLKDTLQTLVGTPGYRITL
Yeast superoxide: reduction of superoxide in aged yeast, primary screen, HTS; hit rate 0.18% among 330,000; AID 2690, 2010; S. cerevisiae aged cells, superoxide DHE fluorescence; stronger effect = lower value; superoxide response (% of plate mean), % at 10 µM;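 active means superoxide response under a set limit, about three screen SD below normal, cut at about 65% in these data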;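 further: yeast aged for seven days with compound at 30 °C before DHE staining; 100% = average MFI of all compound-treated wells on the plate with controls excluded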
V-ATPase pH: regulators of yeast V-ATPase proton pumping, primary screen, pHLuorin cytosolic pH fluorescence; S. cerevisiae; hit rate 0.37% among 350,000; response, % at 10 µM; in the data active means response mostly above about 7.3%, no sharp cut-off; inactive means mostly below about 5.4%; further: actives read high
PERK inhibitor: block of dimerizer-induced PERK translation repression, primary screen, PERK inhibitor project, CHO PERK-DD cells, SEAP luminescence, HTS. inhibition, % at 5.6 µM. hit rate 0.17% among 220,000. Eukaryotic translation initiation factor 2-alpha kinase 3 (Homo sapiens), Q9NZJ5. CHO PERK-DD fusion, SEAP luminescence translation reporter. AID 1416, 2008;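 active means inhibition above the mean inhibition of all tested compounds plus 3 SD, set separately per screening campaign, cut at about 2.9% in these data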;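 further: PERK kinase domain activated by AP20187 dimerizer at 100 nM; 0% = DMSO with dimerizer and 100% = rapamycin at 8.4 µM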
NALP3 confirm: NALP3 inhibitors retested in yeast, confirmation, luminescence, single concentration; shares compounds with NLRP3 yeast inh; yeast expressing human NALP3; inhibition, % at 10 µM; hit rate 81% among 1,300; AID 435006, 2010; in the data active means inhibition above about 48%
Casp1-ASC yeast: CASP1-PYCARD signaling inhibition in yeast, confirmatory test, counterassay for NLRP3 inhibitor program, one-dose | shares compounds with NLRP3 yeast inh | yeast expressing Caspase-1-ASC, luminescence counter screen | inhibition, % at 10 µM | hit rate 66% among 1,000 | AID 488784, 2010
NALP3 retest: NALP3 inhibitors in yeast, repeat test, confirmation, luminescence, single concentration, retest | shares compounds with NLRP3 yeast inh | yeast expressing human NALP3, luminescence read-out | inhibition, % at 10 µM | hit rate 53% among 1,000 | AID 488794, 2010
* hit, by the source's call; i = inactive; nt = not tested or not shown. Unless noted, no stated cut-off is given here; in the data, active means inhibition above about 50%; inactive means the rest.

SMILES	NALP1 yeast inh	NLRP3 yeast inh	Rce1 inh	Yeast superoxide	V-ATPase pH	PERK inhibitor	NALP3 confirm	Casp1-ASC yeast	NALP3 retest
O=C1Nc2ccccc2/C1=C/c1ccccc1Cl	11.5	54.6*	i	95.4	-3.6	nt	68.6*	49.0	43.4
CCCCCC(=O)N1CCN(CCN=CC2=C(O)CC(c3ccc(OC)cc3)CC2=O)CC1 (stereo unspecified)	22.6	54.9*	i	100.2	5.1	0.3	72.0*	46.5	47.9
COc1ccc(-c2ccc(SCC(=O)NCc3ccco3)nn2)cc1	3.2	-111.9	i	131.4	-5.9	-0.5	-0.7	nt	nt
CC1(C)CC(=O)C2=C(C1)OC1=C(C(=O)CC(C)(C)C1)C2c1ccccc1Cl	nt	nt	nt	nt	-3.7	nt	nt	nt	nt
Cc1ccc(OCc2nc(-c3ccccn3)no2)cc1	-3.7	56.2*	i	115.2	6.6	0.7	70.0*	72.0*	64.3*
N#Cc1ccc(NC(=O)COC(=O)c2cccc(S(=O)(=O)N3CCCC3)c2)cc1	nt	nt	nt	nt	-2.2	nt	nt	nt	nt
CN(c1ccccc1)S(=O)(=O)c1ccc(NC(=O)c2ccccc2)cc1	23.7	34.5	i	99.2	-2.0	-0.1	nt	nt	nt
O=c1c2ccccc2nc(-c2ccc(Cl)c(Cl)c2)n1O	-3.2	64.5*	i	65.9	0.3	-0.1	42.4	26.0	33.4
CC1(C(=O)OCc2cc(=O)n3cc(Br)ccc3n2)CC1(Cl)Cl (stereo unspecified)	5.2	64.0*	i	98.2	-2.3	0.7	71.5*	77.8*	64.2*
c1ccc(CN2CCC(N3CCN(Cc4ccc5c(c4)OCO5)CC3)CC2)cc1	nt	6.9	i	102.6	1.9	1.5	nt	nt	nt
CCCCCC(=O)N1C[C@H](O)[C@@H](n2cc(COC(=O)c3ccccc3)nn2)C[C@@H]1c1ccc(OC)cc1	nt	nt	nt	nt	0.1	nt	nt	nt	nt
CC(=Nc1cccc(O)c1)c1sc2ccccc2c1O	7.3	52.3*	i	80.4	-1.9	-0.1	50.2*	19.4	22.9
COc1ccc(CN(CCN(C)C)c2ccccn2)cc1	18.5	1.8	i	98.6	-0.7	-0.1	nt	nt	nt
COc1ccccc1NC(=O)N(C)C[C@@H]1OCc2cn(nn2)CCCC(=O)N([C@H](C)CO)C[C@H]1C	nt	nt	nt	nt	1.4	nt	nt	nt	nt
CC1=NN(C(=O)c2ccc(Br)cc2)C(O)(C(F)(F)OC(F)(F)F)C1 (stereo unspecified)	9.3	50.7*	i	90.5	-2.0	0.4	49.8*	nt	nt
CCCc1ccc(C(=O)NNc2cc(Cl)ccc2Cl)cc1	5.8	57.0*	i	93.4	2.6	-0.2	53.8*	55.6*	49.0
CNC(=O)C[C@H]1C(=O)N(Cc2ccccc2)C[C@@H]1C	nt	nt	nt	nt	0.2	nt	nt	nt	nt
O=C(NN1C(=O)c2cc(Br)ccc2NC1c1ccccc1Cl)c1ccncc1 (stereo unspecified)	22.1	11.5	i	99.9	-1.0	-1.8	nt	nt	nt
CCN1CCC(O)(/C=C/c2ccc(C(C)C)cc2)C(C(=O)/C=C/c2ccc(C(C)C)cc2)C1 (stereo unspecified)	nt	nt	nt	nt	-1.5	nt	nt	nt	nt
C[C@H](CO)N1C[C@H](C)[C@@H](CN(C)C(=O)CCC(F)(F)F)OCc2cnnn2CCCC1=O	nt	nt	nt	nt	-0.8	nt	nt	nt	nt
Fc1ccccc1-c1nc2ccccc2[nH]1	22.4	60.4*	i	99.7	5.5	0.0	57.8*	53.9*	59.5*
CCCC1NC(=O)c2cc3ccccc3cc2-n2c1nc1cc(F)ccc1c2=O (stereo unspecified)	nt	nt	nt	nt	2.4	nt	nt	nt	nt
CCOC(=O)c1cc2sc(C)cc2n1CC(=O)N1CCN(C(=O)c2ccco2)CC1	8.5	3.1	i	111.3	-0.9	-0.8	nt	nt	nt
COc1ccc(Cn2c(=O)[nH]c3cc(C(=O)N4CCN(c5ccccc5OC)CC4)ccc3c2=O)cc1	-2.0	14.5	i	110.7	-1.5	nt	nt	nt	nt
CCC(=O)N1CCN(CCN=CC2=C(O)CC(c3ccc(OC)cc3)CC2=O)CC1 (stereo unspecified)	39.4	53.1*	i	100.4	2.3	-0.5	35.4	nt	nt
SMILES	NALP1 yeast inh	NLRP3 yeast inh	Rce1 inh	Yeast superoxide	V-ATPase pH	PERK inhibitor	NALP3 confirm	Casp1-ASC yeast	NALP3 retest
O=C(CN1CCCCC1)N/N=C/c1cccc(Cl)c1	-19.4	13.4	i	105.1	-1.7	nt	nt	nt	nt
CCCc1c(C(=O)N/N=C(\C)c2ccc(CC(C)C)cc2)nnn1-c1nonc1N	nt	nt	nt	nt	1.2	nt	nt	nt	nt
CCc1cc2cc(C)ccc2nc1SCC(=O)NC1CCCC1	-2.0	53.8*	i	106.7	-4.1	nt	62.1*	35.4	31.5
C[C@@H]1CN([C@H](C)CO)C(=O)CCCn2nncc2CO[C@@H]1CN(C)C(=O)c1cc(-c2ccccc2)on1	nt	nt	nt	nt	3.4	nt	nt	nt	nt
Cc1ccc(S(=O)(=O)N(C)C[C@H]2Oc3ncc(-c4ccccc4)cc3C(=O)N([C@@H](C)CO)C[C@@H]2C)cc1	nt	nt	nt	nt	0.8	nt	nt	nt	nt
O=C1C=C(O)c2cccc(O)c2C1=O	3.1	9.7	nt	167.1	-1.2	nt	nt	nt	nt
O=C(NCC(c1cccs1)N1CCOCC1)c1cc([N+](=O)[O-])cc([N+](=O)[O-])c1 (stereo unspecified)	28.8	-6.6	i	91.8	-4.6	0.3	nt	nt	nt
CCOC(=O)c1c(NC(=O)CC2SC(=NC)N(C)C2=O)sc(C)c1C (stereo unspecified)	11.6	59.8*	i	93.8	3.4	0.2	59.1*	60.3*	43.4
CCC(C)Oc1cccc(OCCCCN2C(=O)NC(C)(C)C2=O)c1 (stereo unspecified)	nt	0.9	i	118.7	-0.2	0.0	nt	nt	nt
Cc1cc(N(C)C)ccc1N=Nc1ccc(N)cc1	nt	51.1*	i	80.9	-1.1	nt	44.5	45.5	39.9
Cn1c(=O)c2c(ncn2CC(=O)OCC(=O)c2ccc(OC(F)F)cc2OC(F)F)n(C)c1=O	nt	nt	nt	nt	0.6	nt	nt	nt	nt
O=C(NC(c1cccnc1)C(F)(F)F)c1cc(COc2ccc3c(c2)CCCC3)on1 (stereo unspecified)	13.2	19.8	i	130.4	0.5	nt	nt	nt	nt
Cc1ccccc1-c1cc2c(nn1)-c1ccccc1C2=O	16.7	60.6*	i	107.8	-0.5	-0.5	55.0*	25.8	35.8
NCCc1nnc(SCc2ccccc2)o1	16.2	61.4*	i	92.9	-3.7	1.1	74.8*	60.6*	61.0*
Cc1cc(O)cc2c(=O)c3ccccc3sc12	6.9	78.6*	i	84.8	-3.4	0.4	92.2*	54.2*	62.8*
O=C(c1ccccc1F)N1CCC2CC1c1cc(N3CCCCC3)ccc12 (stereo unspecified)	nt	nt	nt	nt	-2.4	nt	nt	nt	nt
